From PubChem BioAssay AID743312 (Broad Institute, 2014) come the findings set out here.

The experiment in a line: A549 cell cytotoxicity, dose response, cytotoxicity control, plate reader, dry powder, set 6 (AID 743312).

Results with a measured potency or affinity are listed apart. The source made the active and inactive calls. The rule behind the calls is not given here.

As to `CSc1nc2ccccc2n1CCOc1cc(C)ccc1C(C)C`, the outcome was inactive. On to `COc1ccccc1OCCn1c(=S)[nH]c2ccccc21`, for which the compound was called inactive. With `CS(=O)(=O)c1ccc(OCCn2cnc3ccccc32)cc1`, the result was inactive. With `COc1ccccc1OCCn1c(SC)nc2ccccc21`, the compound was classed as inactive.

Take `Clc1ccc(OCCn2cnc3ccccc32)cc1`: the compound was called inactive. Consider `Cc1ccc(C(C)C)c(OCCn2c(NC#N)nc3ccccc32)c1`, for which the outcome was inactive.

Take `CC(C)(C)c1ccc(OCCn2cnc3ccccc32)c(Cl)c1`: the outcome was inactive. For `Cc1ccc2c(c1)[nH]c(=S)n2CCOc1ccccc1`, the result was inactive. As for `Clc1ccccc1OCCn1cnc2ccccc21`, the compound was called inactive. The entry for `Cc1ccc(OCCn2cnc3cc(C)c(C)cc32)cc1` is “inactive”. The entry for `c1ccc2c(c1)ncn2CCOc1ccc2c(c1)CCC2` is “inactive”. On to `CCCc1nc2ccccc2n1CCOc1ccccc1`, for which the compound was called inactive. With `COc1cccc(OCCn2cnc3ccccc32)c1`, the compound was classed as inactive. `Cc1cccc(OCCn2c(=S)[nH]c3ccccc32)c1`: the result was inactive. For `Cc1ccc(OCCn2cnc3ccccc32)c(C)c1`, the result was inactive. As to `Cc1ccc(C(C)C)c(OCCn2c(N)nc3ccccc32)c1`, the compound was called inactive. For the compound `Fc1ccc2c(c1)[nH]c(=S)n2CCOc1ccccc1`, the call was inactive. Turning to `CC(C)Oc1cccc(OCCn2cnc3ccccc32)c1`, the compound was classed as inactive. With `Cc1cccc(OCCn2c(=S)[nH]c3cc(F)ccc32)c1`, the compound was called inactive. As to `Cc1cc2ncn(CCOc3ccccc3)c2cc1C`, the compound was classed as inactive. Take `Clc1ccc(OCCn2cnc3ccccc32)c(Cl)c1`: the outcome was inactive.
